The panel holds about 83,000 compounds, 20% with a hit somewhere; the sample as a whole holds those more often.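 48-hour exposure, single concentration, 96-well plates; percent growth endpoint where 0 means no net growth. Active: below 10.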 A number with no mark means an inactive call. Active and inactive are the calls of the source.
Columns and labels:
Assay in all cases: NCI-60 one-dose screen, 48 h (100 = growth as untreated, 0 = no growth, -100 = all killed)
Conditions in all cases: 10 µM unless noted
[1] = test system: SK-MEL-2 melanoma
[2] = test system: EKVX NSCLC
[3] = test system: SN12C renal
[4] = test system: UO-31 renal
[5] = test system: TK-10 renal
[6] = test system: ACHN renal
[7] = test system: CAKI-1 renal
[8] = test system: A498 renal
[9] = test system: CCRF-CEM leukemia
[10] = test system: MOLT-4 leukemia
[11] = test system: SR leukemia
[12] = test system: RPMI-8226 leukemia
[13] = test system: OVCAR-8 ovarian
[14] = test system: OVCAR-5 ovarian
[15] = test system: OVCAR-4 ovarian
[16] = test system: SK-OV-3 ovarian
[17] = test system: IGROV1 ovarian
[18] = test system: OVCAR-3 ovarian
[19] = test system: HS 578T breast
[20] = test system: NCI/ADR-RES ovarian

SMILES | growth [1] [%] | growth [2] [%] | growth [3] [%] | growth [4] [%] | growth [5] [%] | growth [6] [%] | growth [7] [%] | growth [8] [%] | growth [9] | growth [10] | growth [11] | growth [12] [%] | growth [13] | growth [14] [%] | growth [15] [%] | growth [16] [%] | growth [17] [%] | growth [18] [%] | growth [19] [%] | growth [20] [%]
COc1ccc2c(O)c(/C=C3\N=Nc4ccccc43)oc2c1C[C@@H]1CCNC[C@H]1F | 96.9 | 64.5 | 67.7 | 50.5 | 84.2 | 61.3 | 64.8 | 57.9 | -16.3% (active) | 68% | -38.5% (active) | 91.9 | 0.196% (active) | 67.8 | 64.9 | 90.5 | 76.4 | 94 | 60.3 | 72.1
O=C1C(Cl)=C(Nc2ccc(O)cc2)C(=O)N1Cc1ccc(Cl)cc1 | 66.2 | 79 | 64.9 | 52.2 | 63.2 | 71.4 | 74 | 75.4 | 4.97% (active) | 16.9% | 5.96% (active) | 26.1 | 65% | 85.3 | 77.5 | 88.1 | 30.5 | 40.8 | 78.6 | 81.3
COc1ccc2c(c1)[n+]([O-])c(C(=O)/C=C/C=C(\Cl)c1cc(OC)c(OC)c(OC)c1)c(C)[n+]2[O-] | 47.2 | 85.6 | 78.1 | 107 | 89.2 | 44.7 | 79.1 | 96.6 | 99.8% | 96.1% | 89.5% | 109 | 43.7% | 104 | 108 | 38 | 64.6 | 93 | 68 | 91
O=C(COc1ccc(-c2nc3ccccc3[nH]2)cc1)N=Nc1c(O)[nH]c2ccc(Cl)cc12 | 107 | 95.7 | 83.9 | 93.9 | 88.2 | 97.6 | 93.9 | 89.8 | 27.6% | 22.9% | 11.2% | 57.4 | 11.9% | 104 | 60.7 | 103 | 88 | 63.7 | 72.4 | 107
CNc1nc(S(=O)c2ccc(C#N)cc2)nc2ccccc12 (stereo not given) | 105 | 82.2 | 68.9 | 60.2 | 109 | 41.8 | 39.9 | 86 | 32.2% | 68.6% | 29.4% | 61 | 87.8% | 81.2 | 68.6 | 98.6 | 86.3 | 53.4 | 79.9 | 97.8
O=C(c1ccc(-c2nc(CSc3nc4ccccc4s3)no2)cc1)N1CCSCC1 | 45.7 | 47.1 | 82.3 | 55.6 | 55.1 | 60.4 | 63.5 | 82.1 | 71.2% | -1.49% (active) | 43% | 47.2 | 43% | 117 | 69.5 | 72.6 | 77.6 | 78.8 | 106 | 52.7
N#Cc1c(-c2cccs2)cc(-c2cccnc2)[nH]c1=O | 113 | 105 | 95.2 | 78 | 109 | 97.2 | 96.1 | 141 | 94.7% | 108% | 95.9% | 98.6 | 97.9% | 96.9 | 118 | 97.2 | 108 | 104 | 102 | 103
CC1(C)CC[C@]2(c3nnc(-c4ccncc4)o3)CC[C@H]3C(=CC[C@H]4[C@@]3(C)CC[C@H]3C(C)(C)C(=O)CC[C@]43C)[C@@H]2C1 | 97 | 80.1 | 75.2 | 51 | 97.5 | 71.3 | 58.1 | 31.6 | 52.5% | 38.7% | 17% | 19.2 | 86.9% | 96.1 | 70.1 | 82.9 | 71.9 | 45 | 82.4 | 82

— PubChem BioAssay (NCI)
